The source made the active and inactive calls. How the source made its calls: active means hit-call score of the fitted dose curve at least 0.9, where 1 is the maximum; inactive means score below 0.9.

Sequence of Voltage-dependent L-type calcium channel subunit alpha-1C (Rattus norvegicus) (P22002 whole entry, looked up): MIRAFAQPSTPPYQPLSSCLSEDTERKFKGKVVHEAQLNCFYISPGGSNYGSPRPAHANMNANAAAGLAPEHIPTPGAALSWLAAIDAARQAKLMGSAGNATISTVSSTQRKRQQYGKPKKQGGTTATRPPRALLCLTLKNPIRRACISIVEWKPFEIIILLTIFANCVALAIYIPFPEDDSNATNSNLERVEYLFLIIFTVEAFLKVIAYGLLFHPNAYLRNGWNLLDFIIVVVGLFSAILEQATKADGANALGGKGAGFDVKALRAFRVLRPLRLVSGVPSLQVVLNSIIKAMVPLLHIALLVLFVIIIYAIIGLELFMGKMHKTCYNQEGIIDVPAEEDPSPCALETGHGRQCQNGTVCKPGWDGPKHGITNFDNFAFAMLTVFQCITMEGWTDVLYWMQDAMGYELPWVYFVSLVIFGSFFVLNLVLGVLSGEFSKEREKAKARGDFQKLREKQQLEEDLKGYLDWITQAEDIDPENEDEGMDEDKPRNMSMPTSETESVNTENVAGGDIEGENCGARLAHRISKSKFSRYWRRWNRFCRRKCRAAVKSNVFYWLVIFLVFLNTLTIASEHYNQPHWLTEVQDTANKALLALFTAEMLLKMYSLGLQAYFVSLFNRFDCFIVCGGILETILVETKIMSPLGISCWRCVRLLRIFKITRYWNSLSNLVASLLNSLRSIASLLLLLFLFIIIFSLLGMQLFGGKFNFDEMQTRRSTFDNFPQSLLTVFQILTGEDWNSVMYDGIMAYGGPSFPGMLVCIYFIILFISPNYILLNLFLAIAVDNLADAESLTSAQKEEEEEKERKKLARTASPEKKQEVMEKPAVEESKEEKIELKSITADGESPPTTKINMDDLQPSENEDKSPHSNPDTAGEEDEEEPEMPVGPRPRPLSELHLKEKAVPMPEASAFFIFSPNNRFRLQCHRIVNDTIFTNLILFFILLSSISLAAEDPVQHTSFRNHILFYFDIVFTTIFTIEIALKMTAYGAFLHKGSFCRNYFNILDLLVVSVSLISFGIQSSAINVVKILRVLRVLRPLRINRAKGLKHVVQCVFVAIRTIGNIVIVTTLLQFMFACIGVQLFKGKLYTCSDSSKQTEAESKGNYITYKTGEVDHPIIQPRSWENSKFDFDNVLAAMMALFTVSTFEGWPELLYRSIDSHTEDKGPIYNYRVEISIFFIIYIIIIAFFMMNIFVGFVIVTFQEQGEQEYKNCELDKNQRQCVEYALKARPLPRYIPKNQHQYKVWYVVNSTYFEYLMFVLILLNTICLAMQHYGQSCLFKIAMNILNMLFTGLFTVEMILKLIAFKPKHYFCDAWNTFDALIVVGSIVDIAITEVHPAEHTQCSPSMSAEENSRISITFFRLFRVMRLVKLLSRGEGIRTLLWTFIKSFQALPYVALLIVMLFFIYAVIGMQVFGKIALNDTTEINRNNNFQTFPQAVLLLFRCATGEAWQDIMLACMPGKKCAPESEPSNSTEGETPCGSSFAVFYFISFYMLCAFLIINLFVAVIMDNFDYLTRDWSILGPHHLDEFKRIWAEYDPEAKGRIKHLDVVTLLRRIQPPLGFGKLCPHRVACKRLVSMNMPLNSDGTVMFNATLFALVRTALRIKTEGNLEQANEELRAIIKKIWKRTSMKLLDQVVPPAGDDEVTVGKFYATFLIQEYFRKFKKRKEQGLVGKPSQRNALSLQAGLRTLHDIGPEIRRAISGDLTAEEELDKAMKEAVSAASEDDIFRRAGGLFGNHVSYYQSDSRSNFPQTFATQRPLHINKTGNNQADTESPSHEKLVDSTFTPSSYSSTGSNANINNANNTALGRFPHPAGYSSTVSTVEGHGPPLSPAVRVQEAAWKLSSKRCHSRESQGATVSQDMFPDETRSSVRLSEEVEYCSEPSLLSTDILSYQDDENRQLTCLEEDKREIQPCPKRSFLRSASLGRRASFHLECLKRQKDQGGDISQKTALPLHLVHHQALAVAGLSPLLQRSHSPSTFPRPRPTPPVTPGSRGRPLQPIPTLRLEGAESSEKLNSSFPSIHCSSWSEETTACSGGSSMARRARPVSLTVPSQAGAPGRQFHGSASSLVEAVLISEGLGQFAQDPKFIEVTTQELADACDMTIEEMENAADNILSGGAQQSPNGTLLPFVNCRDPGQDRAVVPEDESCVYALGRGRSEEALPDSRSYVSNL

This experiment concerns the target Voltage-dependent L-type calcium channel subunit alpha-1C (Rattus norvegicus) (UniProt P22002). Nature of the experiment: ERF_FR_IC_rCACNA1C_Diltiazem: Eurofins (ERF) Calcium Ion Channel Binding (Diltiazem Site) LeadHunter Assay for rat Cav1.2 (L-type). Here is the method: ERF_FR_IC_rCACNA1C_Diltiazem is a biochemical, single-readout assay that uses extracted gene-proteins in a cell-free assay. Measurements were taken 2 hour after chemical dosing in a 96-well plate. See Cav1.2 (L-type) Rat Calcium Ion Channel Binding (Diltiazem Site) Assay, Cerep.ERF_FR_IC_rCACNA1C_Diltiazem is an assay component calculated from the ERF_FR_IC_rCACNA1C_Diltiazem assay. It is designed to measure radioligand binding using a type of binding reporter as detected by scintillation counting with radiometry technology.Data from the assay component ERF_FR_IC_rCACNA1C_Diltiazem was analyzed at the assay endpoint, ERF_FR_IC_rCACNA1C_Diltiazem, in the positive analysis fitting direction relative to DMSO as the negative control and baseline of activity. Using a type of binding reporter, loss-of-signal activity can be used to understand changes in binding as they relate to gene CACNA1C. To generalize the intended target to other relatable targets, this assay endpoint is annotated to the ion channel intended target family, where the subfamily is voltage gated (Calcium).
Rat cells are incubated for 120 minutes at room temprature with [3H]diltiazem (15 nM) as substrate and Papaverine as control inhibitor. Test Sample Requirements: Minimum for 1) Screen: 60 ul of 10 mM stock -OR- 1 mg (pre-weighed) for 10 uM final testing. […]
One may read the AC50 as the midpoint of the concentration-response curve, whichever way the signal moves. On to `O=C(/C=C/c1ccc(O)cc1)CC(=O)/C=C/c1ccc(O)cc1`, for which the AC50 is 3.46 µM (active).
